NPR1 antag = blocks ANP-stimulated signaling of human Npr1 receptor. P16066. HEK293 hNpr1 GloSensor cGMP, ANP-stimulated luminescence. AID 1347048. 76,000 compounds, 1.6% hits. Potency, µM (series often up to 46.3 µM), for the others: top-dose activity change, negative = inhibition, actives largely listed as inhibitors; calls by dose curve; further: nearly all actives have a fitted effect of over 60% in size
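Compound pre-incubated 30 min at room temperature on GloSensor-loaded HEK293 cells stably carrying hNpr1 and the pGS-40F cGMP biosensor. Stimulation uses hNppA at 0.1 nM final; luminescence is taken at baseline and 20 min post-agonist.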
3T3 cytotox = kills NIH 3T3 cells | NIH 3T3 viability, CellTiter-Glo ATP luminescence, 48-72 h | Potency, µM (titrated, usually from 96.7 µM), without a hit: at the highest dose activity change, negative = cytotoxicity, actives largely listed as inhibitors | 94,000 compounds, 4.3% hits; further: nearly all actives have a fitted effect of over 55% in size
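ATP-dependent luminescence (CellTiter-Glo) served as the viability signal for NIH 3T3 cells treated with compound for 48 or 72 hr at 37 °C.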
Luciferase inh = blocks purified firefly luciferase enzyme activity | Potency, µM (highest dose often 115 µM), hits mostly inhibitors | P08659 | 76,000 compounds, 2.5% hits | AID 1347043 | purified P. pyralis luciferase, luminescence, biochemical; further: nearly all actives have a fitted effect of over 65% in size
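Luminescence read by CCD imager after adding enzyme (10nM final) to wells holding compound, titrated in qHTS. Substrates 10uM each D-luciferin and ATP; buffer 50mM Tris acetate pH 7.5, 10mM Mg acetate, Tween-20, BSA.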
GPT2 inh = blocks human glutamate pyruvate transaminase 2; Q8TD30; Recombinant GPT2, coupled pyruvate oxidase/HRP Amplex Red fluorescence; Potency, µM (top dose mostly 57.7 µM), inactives show at the highest dose activity change, negative = inhibition, most hits filed as inhibitors; 100,000 compounds, 0.25% hits; further: nearly all actives have a fitted effect of over 60% in size
Target sequence (Q8TD30 whole entry, looked up): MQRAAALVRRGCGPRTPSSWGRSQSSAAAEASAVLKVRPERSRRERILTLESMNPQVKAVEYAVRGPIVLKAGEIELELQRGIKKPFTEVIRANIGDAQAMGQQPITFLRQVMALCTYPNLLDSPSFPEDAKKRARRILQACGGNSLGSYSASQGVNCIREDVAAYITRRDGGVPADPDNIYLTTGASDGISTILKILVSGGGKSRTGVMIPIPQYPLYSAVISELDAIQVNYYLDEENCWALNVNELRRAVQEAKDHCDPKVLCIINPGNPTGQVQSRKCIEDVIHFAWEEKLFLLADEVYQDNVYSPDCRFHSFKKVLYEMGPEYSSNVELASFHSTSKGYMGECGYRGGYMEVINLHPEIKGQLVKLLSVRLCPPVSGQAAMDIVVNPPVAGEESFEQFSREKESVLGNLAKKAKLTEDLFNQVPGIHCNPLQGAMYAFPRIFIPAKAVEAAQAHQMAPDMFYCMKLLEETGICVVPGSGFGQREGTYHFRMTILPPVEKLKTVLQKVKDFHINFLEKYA
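GPT2 10ng/uL, a-KG 250uM, L-Ala 2mM, HEPES pH7.5 + 0.0001% Tween; 30 min RT. Then Amplex mix (PO/HRP/ThPP), 30 min RT dark, fluorescence. AOA 50uM used as positive control.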
HEK cytotox = kills HEK 293 cells. AID 1345083. Potency, µM (doses to about 115 µM), inactives show at the highest dose activity change, negative = cytotoxicity, hits mostly inhibitors. HEK 293 viability, ATP luminescence (CellTiter-Glo), 48-72 h. 94,000 compounds, 6.6% hits; further: nearly all actives have a fitted effect of over 60% in size
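Read-out: CellTiter-Glo ATP luminescence. Cells: HEK 293, 250 cells/well. Exposure: 48 or 72 hr, 37 degree Celsius.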
* = called active by the depositor; [ ] = remark or other dose. An excerpt weighted towards active compounds, which were near 10% of everything screened. Unless noted, the call rests on the fitted dose curve; in most records, active means well fitted curve in the direction sought with a large enough effect; inconclusive means small, poorly fitted or top-dose-only effect, or another doubt; inactive means no such curve, though single readings can be large; an effect the other way counts as inactive or inconclusive. On the % scale 0 is the no-effect control and ±100 the full control effect; potency means the concentration at half of the fitted maximal effect.

`CCOC(=O)C(Cc1cccc(N2CCN(C(=O)c3c(Cl)cccc3Cl)CC2)c1F)OC` (stereo not drawn) gave 3T3 cytotox inconclusive and HEK cytotox 79µM*.
O=C(CN1CCCCCCC1)N1CCn2nc(Cc3ccccc3)cc2C1 was read as NPR1 antag -13%, 3T3 cytotox inconclusive, Luciferase inh inactive, GPT2 inh inactive and HEK cytotox -29%.
For COc1cncc(N2C[C@@H]3[C@H](C2)N(CCOc2ccccc2)C(=O)C(C)(C)[S+]3(=O)[O-])c1 the results were NPR1 antag -11%, 3T3 cytotox inconclusive, Luciferase inh inactive, GPT2 inh 10µM* and HEK cytotox inconclusive.
Screening O=C(NCc1ccc(F)cc1)C1CCc2nnc(-c3ccc(F)cc3)n21 (stereo not drawn) returned 3T3 cytotox -9%[138 µM], GPT2 inh inactive and HEK cytotox -26%[172 µM].
Screening CC(=O)NC1CCCN(Cc2ccc(-c3cc(C)cc(C)c3)cc2)C1 (stereo not drawn) returned 3T3 cytotox inconclusive, GPT2 inh 2%[88.5 µM] and HEK cytotox inconclusive.
For COc1ccc(-c2cc3c(=O)n(CCNC(=O)c4cccc(OC)c4OC)ccn3n2)cc1 the results were NPR1 antag -15%, 3T3 cytotox inconclusive, Luciferase inh 6.3µM*, GPT2 inh 2% and HEK cytotox 35µM*.
O=C(Nc1nn(-c2cccc(F)c2)c2cccc(N3CCOC3=O)c12)C1CCC1 was read as NPR1 antag -8%, 3T3 cytotox -23%, Luciferase inh inactive, GPT2 inh inconclusive and HEK cytotox -10%.
For CC(C)(Oc1nn(CCOc2ccccc2)c2ccccc12)C(=O)Nc1cccnc1 the results were NPR1 antag -21%[70.6 µM], 3T3 cytotox inconclusive, Luciferase inh inactive, GPT2 inh -1%[88.5 µM] and HEK cytotox inconclusive.
For O=C(NCC(=O)N1CCCC1)c1cccc(-c2ccc(C(F)(F)F)cc2)c1 the results were 3T3 cytotox inconclusive, GPT2 inh 1% and HEK cytotox inconclusive.
`C=CCNC(=O)[C@@H]1Cc2cn(Cc3cc(C)on3)c3cccc(c23)[C@H](CC(C)C)N1` gave NPR1 antag 1%[70.6 µM], 3T3 cytotox 79µM*, Luciferase inh inactive, GPT2 inh 0%[88.5 µM] and HEK cytotox 71µM*.
For CN1C[C@H](O)C[C@H]1c1nc(-c2ccc3c(c2)OCO3)no1 the results were NPR1 antag -14%[70.6 µM], 3T3 cytotox -21%[230 µM], Luciferase inh 28µM*, GPT2 inh -4%[88.5 µM] and HEK cytotox -25%[230 µM].
For N#Cc1cccc(CN2CCc3c(n(Cc4cccnc4)n(CCc4ccccc4)c3=O)C2)c1 the results were NPR1 antag -2%, 3T3 cytotox inconclusive, Luciferase inh inactive, GPT2 inh -5% and HEK cytotox inconclusive.
`CCOc1ccc(NC(=O)c2cc3c(N4CCSCC4)nc(C)cn3n2)cc1` gave NPR1 antag 8%, 3T3 cytotox -17%, Luciferase inh inactive, GPT2 inh 4% and HEK cytotox -10%.
Screening O=C(CNC(=O)c1cccc(-c2ccc(C(F)(F)F)cc2)c1)NCc1ccccc1F returned 3T3 cytotox inconclusive, GPT2 inh inactive and HEK cytotox 22µM*.
For Cc1cccc(C)c1-c1cc(C(=O)NCc2ccc(C(F)(F)F)cc2)c2cnn(C)c2n1 the results were 3T3 cytotox 14µM*, GPT2 inh inactive and HEK cytotox 22µM*.
`Cn1ncc2c(C(=O)N3CCC(Cc4ccccc4)CC3)cc(-c3ccccc3C(F)(F)F)nc21` gave 3T3 cytotox 28µM* and HEK cytotox 40µM*.

Source: PubChem BioAssay (National Center for Advancing Translational Sciences (NCATS))
